From PubChem
Artemis inh: blocks endonuclease activity of human Artemis | Q96SD1 | recombinant Artemis, quenched FAM hairpin cleavage fluorescence | inhibition, % at 10 µM | actives 0.78% (n = 30,000) | AID 686954;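 active means at 10 µM dose, at least 30% inhibition, measured as corrected fluorescence normalized to stimulator and neutral control wells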
Target sequence (Q96SD1 whole entry, looked up): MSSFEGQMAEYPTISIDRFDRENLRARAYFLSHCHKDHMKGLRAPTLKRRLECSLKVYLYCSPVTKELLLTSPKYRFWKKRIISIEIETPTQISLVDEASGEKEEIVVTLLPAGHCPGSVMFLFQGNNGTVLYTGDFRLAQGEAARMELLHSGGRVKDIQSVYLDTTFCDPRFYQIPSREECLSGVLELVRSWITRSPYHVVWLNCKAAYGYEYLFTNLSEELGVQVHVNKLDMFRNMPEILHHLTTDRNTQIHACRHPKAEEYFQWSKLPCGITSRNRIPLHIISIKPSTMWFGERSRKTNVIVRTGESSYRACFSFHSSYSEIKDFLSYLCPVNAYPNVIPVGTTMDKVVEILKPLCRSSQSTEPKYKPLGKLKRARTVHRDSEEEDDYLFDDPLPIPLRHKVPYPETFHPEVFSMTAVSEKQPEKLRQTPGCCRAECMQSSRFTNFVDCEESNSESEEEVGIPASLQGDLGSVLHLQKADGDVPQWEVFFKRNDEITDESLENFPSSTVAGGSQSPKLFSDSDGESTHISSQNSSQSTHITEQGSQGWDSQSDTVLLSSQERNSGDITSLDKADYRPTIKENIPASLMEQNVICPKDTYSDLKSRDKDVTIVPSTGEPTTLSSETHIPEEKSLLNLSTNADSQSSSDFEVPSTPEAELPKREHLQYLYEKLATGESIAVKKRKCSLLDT
* marks the source's active call; other numbers are inactive results. The full list was thinned out, with hits kept by preference.

SMILES | Artemis inh
Cc1cc(C)n(C(=O)c2ccc(S(=O)(=O)NCC3CCCO3)cc2)n1 (configuration not stated) | 10
CC(C)Oc1cccc(C(=O)NC(=S)Nc2cccc(C(F)(F)F)c2)c1 | 0
CCNc1ccc(Br)cc(C(=O)/C=C/c2ccc3c(c2)OCO3)c1=O | 34*
COc1ccc(N/C(N)=N/c2nc(CSc3ccc(C)cc3)cc(=O)[nH]2)cc1 | 14
CCNC(=O)CN1c2cccc3cccc(c23)S1(=O)=O | 8
COc1cccc(CN(C)C(=O)c2ccc3nccnc3c2)c1 | 3
CCOc1ccccc1N1Cc2ccccc2C1 | 20
CCN1C(=O)/C(=C2/C=Cc3ccccc3N2C)OC1=S | 5
COc1ccc(-c2nc(-c3cccs3)c(-c3cccs3)[nH]2)cc1O | 10
CC1(C)Cc2c(ccc3ccccc23)C(NNC(=O)c2cccnc2)=N1 | -1
O=C(COc1ccc(Br)cc1)N1CCC(c2ccccc2)C1 (configuration not stated) | -3
S=c1[nH]nc(-c2ccccc2)o1 | 2
N#Cc1sc2nc3c(c(-c4ccco4)c2c1N)CCCC3 | 13
COc1ccccc1S(=O)(=O)Nc1ccc(-c2nnc3n2CCCCC3)cc1 | -4
Cc1c(C(=O)/C=C/c2cccs2)oc2ccc(F)cc12 | 2
Cc1cc(C(=O)CSc2n[nH]c(-c3ccccc3F)n2)c(C)n1Cc1cccs1 | -2
CCCc1nc(NCC2CCCO2)c2nnn(Cc3ccccc3)c2n1 (configuration not stated) | -2
CCC(C)C(NC(=O)C(C)NC(=O)CNC(=O)CNC(=O)OCc1ccccc1)C(=O)OC (configuration not stated) | -10
COc1cccc(-c2cn3nc4c(nc3n2)CCCC4)c1 | 36*
O=C1OCCC1Sc1nc(-c2ccccc2)cs1 (configuration not stated) | 9
Cc1ccc(NC(NC(=O)c2cccs2)C(Cl)(Cl)Cl)cc1 (configuration not stated) | 7
CC(=O)N/C(=C/c1ccc2c(c1)OCO2)C(=O)NCCCO | -13
CC1CC(c2ccccc2)n2nc(NC(=O)CCc3ccccc3)nc2N1 (configuration not stated) | 0
Cc1c(NC(=O)c2cc3nc(-c4ccc(Cl)cc4)cc(C(F)(F)F)n3n2)c(=O)n(-c2ccccc2)n1C | 13
CCn1c(=O)c(C(=O)NCCCO)c(O)c2ccccc21 | -7
SMILES | Artemis inh
CC(=O)c1ccc(N2CCN(c3ccc(S(=O)(=O)N4CCN(C)CC4)cn3)CC2)cc1 | -6
O=C(N/N=C/c1cccs1)c1cc(-c2ccc3ccccc3c2)n[nH]1 | 34*
COc1cc2c(cc1OC)-c1nnc(-c3ccco3)n1C1(CCCC1)C2 | -1
CCCC/C(C)=N/NC(=O)C(=O)NCCc1ccccc1 | -12
CCCCSc1nc(C)cc(C)c1S(=O)(=O)c1ccccc1C | 7
O=C(Cc1cccs1)Nc1ccc(-c2nnc(-c3ccccc3)o2)cc1 | -2
Cc1cc(NS(=O)(=O)c2ccc(NC(=O)CCc3ccccc3)cc2)no1 | 2
N#CC1=C(N)Oc2n[nH]c(-c3cccs3)c2C1c1ccoc1 (configuration not stated) | 39*
CC(=O)OCCCCON1C(=O)c2ccccc2C1=O | 6
Cc1ccc(NCN2C(=O)c3ccccc3C2=O)c(C)c1 | -9
CN(C)c1ccc(/C=C/C=C2/SC(=S)N(c3ccccc3)C2=O)cc1 | 9
N#Cc1c(N2CCCC2)nc(N)c2c(N)nc(N3CCCC3)cc12 | 67*
CCN(CC)CCN1C(=O)C(=O)/C(=C(/O)c2ccc(OC)cc2)C1c1ccco1 (configuration not stated) | -2
O=C(CN1C(=O)C2C3C=CC(C3)C2C1=O)N1CC=C(c2ccccc2)CC1 (configuration not stated) | 2
CCN(CC)c1nc(C)nc2c1cnn2CCc1ccccc1 | -4
CCN(CC)c1ccc(C=Nc2ccc(C#N)cc2)c(O)c1 | 2
O=C(CSc1nnnn1-c1cccc2c1CCCC2)N1CCCCC1 | 0
Cc1sc(NC(=O)C2CCCCC2C(=O)O)c(C(N)=O)c1-c1ccccc1 (configuration not stated) | 2
Cc1[nH]n(-c2cccc(Cl)c2)c(=O)c1C=NC12CN3CN(CN(C3)C1)C2 | 9
CN1/C(=N\O)c2cccc3cccc1c23 | 38*
c1ccc(-c2cn3nc4c(nc3n2)CCCC4)cc1 | 34*
Cc1[nH][nH]c(=O)c1C(c1c(C)[nH][nH]c1=O)c1cn(Cc2cccc3ccccc23)c2ccccc12 | 47*
COc1ccc(Br)cc1/C=N/NC(=O)c1nc(-c2ccccc2)n2c1CCCCC2 | 30*
CCOC(=O)C(C)n1cnc2c(cnn2-c2ccc(Cl)cc2)c1=O (configuration not stated) | -6
Cc1cccc(Oc2ncc(-c3ccc(Cl)cc3)cn2)c1 | -14
SMILES | Artemis inh
Cc1ccc2oc(-c3cccc(NC(=S)NC(=O)/C=C/c4ccco4)c3)nc2c1 | 20
COc1ccccc1NC(=O)C(=O)N/N=C(\C)CC(=O)Nc1ccc(OCc2ccccc2)cc1 | 33*
CN(C(=O)COC(=O)c1ccc(Cl)cc1N)C1CCS(=O)(=O)C1 (configuration not stated) | 5
CCN1CCc2nc(NC(=O)C(c3ccccc3)c3ccccc3)sc2C1 | 49*
CCN1/C(=C/c2ccc3ccccc3[n+]2CC)C=Cc2ccccc21 | 38*
CC(C)(C)c1ccc(-c2nnc(SCCN3C(=O)c4ccccc4C3=O)o2)cc1 | 4
C=CCSc1nnc(-c2ccccc2N=Cc2c(C)[nH]n(-c3ccccc3)c2=O)c(=O)[nH]1 | -2
O=C(Nc1ccccc1)Nc1ccc(S(=O)(=O)N2CCCCC2)cc1 | 3
COc1cccc(C(=O)Nc2nc3c(s2)CN(C)CC3)c1 | 19
CCC(C)NC(=O)c1c(F)c(F)c(F)c(F)c1F (configuration not stated) | 11
COc1ccc(CCNC(=O)Cc2cc(OCc3ccccc3)c(OC)cc2[N+](=O)[O-])cc1OC | 0
O=C1c2ccccc2C(=O)N1OCc1cccc(Cl)c1 | 55*
O=c1cc(-c2ccccc2)nc2nc(-c3ccccc3)[nH]n12 | 5
Cc1cc(C)c(C(N)=O)c(Nc2ccc3c(c2)OCCO3)n1 | -4
C=CCn1c(N)c(C(=O)OCCC)c2nc3ccccc3nc21 | 40*
Brc1ccccc1C1=Nn2c(nnc2-c2ccccc2)SC1 | 6
CCc1ccc(N(CC(=O)Nc2ccc(OC)cc2OC)S(C)(=O)=O)cc1 | -5
CC1CC(C)CN(Cc2nc(N)nc(Nc3ccccc3)n2)C1 (configuration not stated) | -3
CC(Sc1nnc(-c2cccs2)n1-c1ccccc1)C(=O)NCc1ccc2c(c1)OCO2 (configuration not stated) | 4
Cc1ccc(CNC(=O)CSCC(=O)O)cc1 | 1
C/C(=N\NC(=S)NC(C)C)c1ccc(-n2ccnc2)cc1 | -5
O=C1c2ccccc2C(=O)c2c1ccc(C(=O)N1CCCCC1)c2NCCO | 2
CCC(Sc1nc(-c2ccccc2)c(C#N)c(=O)[nH]1)C(=O)Nc1nnc(C)s1 (configuration not stated) | -3
COc1ccc(CS(=O)(=O)/C(Cl)=C(/Cl)C(=O)Nc2ccc(OC)nc2)cc1 | 11
